The values below come from PubChem BioAssay (Tox21).

Molecules are shown by their SMILES. Results filed as inconclusive are left out. Where a call stands in place of a potency, no number is given. Unmarked numbers belong to inactive results. The source made the active and inactive calls. The call rests on the fitted dose curve; in most records, active means well fitted inhibition curve with a large enough effect in the repeat runs; inconclusive means weak or mixed curves; inactive means flat fitted curve, though single readings scatter.

The target of the experiment is Luciferin 4-monooxygenase (Photinus pyralis) (UniProt P08659). The experiment in a line: qHTS assay to identify small molecule inhibitors of firefly luciferase (AID 1224835). Further: nearly all actives have a fitted effect of over 25% in size. Conditions: purified P. pyralis luciferase, luminescence inhibition; series mostly up to 115 µM. From the text: U.S. Tox21 Program National Center for Advancing Translational Sciences [NCATS] NIH Chemical Genomics Center [NCGC] U.S. Environmental Protection Agency [EPA] National Institutes of Environmental Health Sciences [NIEHS] National Toxicology Program [NTP] U.S. Food and Drug Administration [FDA] Tox21 Assay Overview: Firefly (Photinus pyralis) luciferase is one of the most commonly used transcriptional reporters. Firefly luciferase reporter-gene assays are generally considered one of the most sensitive assay types (Wood, 1995; Wood, 1998). However, it was initially observed, in 1991, by Thompson et al., that compounds that resemble the substrates of firefly luciferase (FLuc) can act as competitive inhibitors of the enzyme, and that these compounds, upon interaction with luciferase in the cell, can actually stabilize the protein and increase its half-life. Previous profiling work by other groups to determine the prevalence of compounds that affect FLuc enzymatic activity (PubChem AID 411) identified that ~3% of the MLSMR library (then at ~72K) inhibited FLuc. […] Thus the Tox21 10K library is profiled for activity against FLuc using a biochemical assay of purified FLuc and KM concentrations of FLuc substrates (D-luciferin and ATP).
Chain of Luciferin 4-monooxygenase (Photinus pyralis) (P08659 whole entry, looked up): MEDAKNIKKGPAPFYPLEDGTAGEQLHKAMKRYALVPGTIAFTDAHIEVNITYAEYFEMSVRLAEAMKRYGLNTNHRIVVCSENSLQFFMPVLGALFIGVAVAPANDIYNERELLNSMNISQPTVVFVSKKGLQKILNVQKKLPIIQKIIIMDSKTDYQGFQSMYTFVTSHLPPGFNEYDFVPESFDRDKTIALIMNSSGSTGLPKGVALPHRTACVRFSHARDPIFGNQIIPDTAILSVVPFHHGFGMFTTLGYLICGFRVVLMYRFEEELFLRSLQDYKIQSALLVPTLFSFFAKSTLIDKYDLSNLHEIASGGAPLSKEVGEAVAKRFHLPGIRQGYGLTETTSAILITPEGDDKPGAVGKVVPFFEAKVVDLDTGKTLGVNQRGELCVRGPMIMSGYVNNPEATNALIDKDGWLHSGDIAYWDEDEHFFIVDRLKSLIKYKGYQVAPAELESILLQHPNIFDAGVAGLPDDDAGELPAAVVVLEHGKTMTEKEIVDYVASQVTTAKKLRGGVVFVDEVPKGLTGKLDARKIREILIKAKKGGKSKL
These assay plates were then treated with 23nL of compound or DMSO using a Kalypsys pin tool, which allows for delivery of a 6-point interplate titration of each compound to the assay plate (quantitative HTS.) 1 uL of firefly luciferase mix (containing 50 mM Tris acetate, pH 7.6, 0.04 uM P. pyralis luciferase, 0.01% Tween, 0.05% BSA and dH2O) was then delivered by FRD to each well. Luciferase activity was then measured using a ViewLux CCD imager.
(Quantitative high-throughput screening tests each substance at several concentrations.)
As to `Cc1ncc([N+](=O)[O-])n1CC(O)CCl` (stereo not given), the Potency entry was “inactive”.

For the compound `NC(=O)NNC(N)=O`, the Potency result was “inactive”.

Take `Cc1cc(C)cc([N+](=O)[O-])c1`: the Potency result is “inactive”.

With `CC(=O)OC[C@H]1O[C@@H](OC(C)=O)[C@H](OC(C)=O)[C@@H]1OC(C)=O`, the Potency entry is “inactive”.

Take `Nc1cc(S(=O)(=O)O)ccc1S(=O)(=O)O`: the Potency entry was “inactive”.

As to `COC(=O)CCC(=O)O`, the Potency entry is “inactive”.

Take `BrC/C=C/CBr`: the activity change, negative = inhibition is 0.329% [at 23.6 µM].

Take `CCCC(C)CC` (stereo not given): the Potency entry is “inactive”.

For the compound `CC(=O)OC(C)c1ccccc1` (stereo not given), the Potency result was “inactive”.

In the case of `CNC(=O)NC`, the Potency result is “inactive”.

Take `CCCCCCCCCCCCOC(C)=O`: the Potency entry was “inactive”.

With `Cc1ccccc1C`, the Potency entry was “inactive”.

For `CN[C@@H]1[C@@H](O)[C@@H](O[C@@H]2[C@H](O)[C@H](O[C@H]3OC(CN)=CC[C@H]3N)[C@@H](N)C[C@H]2N)OCC1(C)O` (stereo not given in full), the Potency result was “inactive”.

Take `Nc1ccnc(=O)[nH]1`: the Potency result is “inactive”.

Regarding `COc1cc([N+](=O)[O-])ccc1N`, the Potency entry is “inactive”.

Regarding `CC1(N)CCC(C(C)(C)N)CC1` (stereo not given), the Potency result was “inactive”.

For `CCCO`, the Potency result was “inactive”.

Take `O=c1cc(O)c(Cl)c[nH]1`: the Potency entry was “inactive”.

As for `CCC1Nc2cc(Cl)c(S(N)(=O)=O)cc2S(=O)(=O)N1` (stereo not given), the Potency result was “inactive”.

With `Nc1ccc(S(=O)(=O)Nc2ccccn2)cc1`, the Potency entry was “inactive”.

On to `C=COCCOCCOC=C`, for which the Potency entry was “inactive”.

For `CNCc1ccccc1`, the Potency entry was “inactive”.

Regarding `NCCc1ccn[nH]1`, the Potency entry is “inactive”.

Consider `CC(C)CCC(=O)CCC(C)C`, for which the Potency entry was “inactive”.

As to `C/C=C(\C)C(=O)OCC/C=C\CC`, the Potency was 35.6 µM (active).

For the compound `C=CCOc1cc(Cl)ccc1C(=O)NCCN(CC)CC`, the Potency result is “inactive”.

`CCC(=O)c1ccc(O)cc1`: the Potency entry is “inactive”.

On to `Nc1ccc(/C=C/c2ccc(N)cc2S(=O)(=O)O)c(S(=O)(=O)O)c1`, for which the activity change, negative = inhibition was 0.257% [at 0.435 µM].

On to `C[N+](C)(C)CC(O)CCl` (stereo not given), for which the Potency result was “inactive”.

In the case of `CCCCCCCCCCCCC`, the Potency result was “inactive”.

For the compound `CCC(C)(C)C1CCC(=O)CC1`, the Potency result was “inactive”.

Regarding `Cc1ccccc1OCC1CO1` (stereo not given), the Potency result was “inactive”.

On to `CCCCCCCCOC(C)=O`, for which the Potency entry is “inactive”.

`C=C(C)[C@@H]1CC[C@@H](C)C[C@@H]1O`: the Potency result was “inactive”.

As to `CCOC(=O)OCC/C(SC(=O)OCC)=C(\C)N(C=O)Cc1cnc(C)nc1N`, the Potency result was “inactive”.

On to `C[Si]1(C)N[Si](C)(C)N[Si](C)(C)N1`, for which the Potency entry is “inactive”.

On to `O=C(O)c1ccc(OCCN2CCCCC2)cc1`, for which the Potency result is “inactive”.

As to `NC(=O)C1(N2CCCCC2)CCN(CCCC(=O)c2ccc(F)cc2)CC1`, the Potency entry was “inactive”.

For the compound `C[C@H](CCC(=O)NCC(=O)O)[C@H]1CC[C@H]2[C@@H]3[C@H](O)C[C@@H]4C[C@H](O)CC[C@]4(C)[C@H]3C[C@H](O)[C@]12C`, the Potency result was “inactive”.

As to `O=S1(=O)CCCC1`, the Potency entry is “inactive”.
